Test results from PubChem BioAssay (Tox21).
Records with an inconclusive call do not appear. Values without a mark were called inactive. Active and inactive are the calls of the source. Calls come from the whole dose curve; as a rule, active = well fitted cell-killing curve with a large enough effect in the repeat runs; inconclusive = weak or mixed curves; inactive = flat fitted curve, though single readings scatter.

Test: qHTS assay to identify small molecule antagonists of the estrogen related receptor (ERR) signaling pathway - cell viability counter screen (AID 1224818)
Details: ERR reporter cell line viability counter screen; series mostly up to 46.1 µM; viability change, negative = cytotoxic: at the top concentration
Excerpt: National Center for Advancing Translational Sciences [NCATS]
NIH Chemical Genomics Center [NCGC]
U.S. Environmental Protection Agency [EPA]
National Institutes of Environmental Health Sciences [NIEHS]
National Toxicology Program [NTP]
U.S. Food and Drug Administration [FDA]
Estrogen related receptors (ERRs), the first orphan nuclear receptors discovered, play an important role in the control of cellular energy metabolism. ERRs are required for high-energy production in response to the environmental challenges. ERR-alpha was also identified as an adverse marker for breast cancer progression; ERR-alpha-positive tumors have a poor prognosis. To screen and to identify environmental compounds that perturb the ERR signaling pathways could provide valuable information for potential therapeutic or preventive measures in the treatment of metabolic disease. To differentiate true ERR antagonists or agonist from cytotoxic substances, the assay is multiplexed with cell viability assay.
Tox21 Assay Protocol Summary:
The ERR cells were dispensed at 2,000 cells/5 ul/well in 1536-well white plates using a Multidrop dispenser. After the assay plates were incubated at a 37 C/5% CO2 incubator for 6 hours, 23 nL of compounds dissolved in DMSO, positive and negative controls or DMSO only was transferred to the assay plate by a pin tool. The plates were incubated at 37 C for 17.5 hours. 1 ul/well of CellTiter-Fluor reagent was added into the assay plates using a Flying Reagent Dispenser. After 30 min incubation at 37 C/5% CO2, the fluorescence intensity in the plates was measured using a ViewLux plate reader.
% is set by controls: 0 for no effect and ±100 for the full control effect.

Compound	viability change, negative = cytotoxic	Potency
C[N+](C)(C)CC#CCOC(=O)Nc1cccc(Cl)c1	7.63%	
Clc1ccc(N2CC3CCC(C2)N3)nn1	7.78%	
Cc1o[nH]c(=O)c1CC(N)C(=O)O (stereo not given)	4.94%	
Oc1ccc2c3c1O[C@H]1c4[nH]c5ccccc5c4C[C@@]4(O)C(C2)N(CC2CC2)CCC314 (stereo not given in full)	-18.3%	
NCCc1c[nH]c2ccccc12	5.34%	
Cc1nccc2c1[nH]c1ccccc12	2.45%	
O=C(O)Cc1cnc[nH]1	4.34%	
CC(N)c1cccc(Cl)c1Cl (stereo not given)	0.765%	
CC1=NN=C(c2ccc(N)cc2)c2cc3c(cc2C1)OCO3	3.1%	
O=C(Nc1ccccc1-c1ccc(Cl)cc1)c1cccnc1Cl	2.13% [at 92.2 µM]	
CC(C)[C@H]1CN[C@H](C(=O)O)[C@H]1CC(=O)O	5.82%	
c1ccc2c(N3CCNCC3)cccc2c1	3.54%	
NNC(=O)c1ccc(O)cc1	9.85%	
NC(N)=NOCCC(N)C(=O)O (stereo not given)	5.75%	
C[N+]1(C)C2CC(OC(=O)[C@H](CO)c3ccccc3)CC1C1OC12 (stereo not given in full)		inactive
N[C@@]1(C(=O)O)CC[C@@H](C(=O)O)C1	9.6%	
CC(C)(O)[C@@H]1[C@H]2OC(=O)[C@@H]1[C@]1(O)C[C@H]3O[C@]34C(=O)O[C@H]2[C@]14C (tested in a mixture with another compound)	1.96%	
C[C@]12Cc3cn4c(nc3C=C1CCC1C2CC[C@@]2(C)[C@H]1CC[C@@]2(O)C#N)nc1ccccc14 (stereo not given in full)	-20.5%	
Nc1ncnc2c1ncn2[C@@H]1O[C@H](COP(=O)(O)CP(=O)(O)OP(=O)(O)O)C(O)[C@H]1O (stereo not given in full)	-3.77%	
CCCN(CCC)C1CCc2ccc(O)cc2C1 (stereo not given)	6.95%	

Compound	viability change, negative = cytotoxic	Potency
O=C(N[C@H]1CN2CCC1CC2)c1ccc(Cl)cc1	-7.59%	
NC(CP(=O)(O)O)C(=O)O (stereo not given)	9.72%	
CN1C2CCC1CC(OC(c1ccccc1)c1ccccc1N)C2 (stereo not given)	7.69%	
c1ccc(C2(c3ccccc3)CC2C2=NCCN2)cc1 (stereo not given)	14.1%	
C[N+]1(C)CCOC(O)(c2ccc(-c3ccc(C4(O)C[N+](C)(C)CCO4)cc3)cc2)C1 (stereo not given)	4.9%	
O=[N+]([O-])c1ccc2nc(N3CCNCC3)ccc2c1	-22.1%	
CC(N)C(=O)OC(C)(C)Cc1ccc(Cl)cc1 (stereo not given)	3.92%	
CCN1C[C@@]2(COC)C3[C@@H](OC)C4[C@H]1C3([C@@H]1C[C@@]3(O)[C@H](OC(=O)c5ccccc5)[C@@H]1[C@]4(OC(C)=O)[C@@H](O)[C@@H]3OC)[C@H](OC)C[C@H]2O	9.38%	
OC1CCCCC1N1CCC(c2ccccc2)CC1 (stereo not given)	-6.42%	
COc1ccc(C(c2ccc(OC)cc2)C(Cl)(Cl)Cl)cc1	-8.88% [at 92.2 µM]	
Oc1ccc2c3c1O[C@H]1c4[nH]c5c(c4C[C@@]4(O)[C@@H](C2)N(CC2CC2)CC[C@]314)C[C@@]1(O)[C@H]2Cc3ccc(O)c4c3[C@@]1(CCN2CC1CC1)[C@H]5O4	8.46%	
NCCc1ccc(S(=O)(=O)F)cc1	4.36%	
COc1cc(OC)c(OC)cc1C=O	4.64% [at 92.2 µM]	
CNCCc1c[nH]c2ccc(O)cc12	6.28%	
CCCN1CCc2cc(O)cc3c2[C@H]1Cc1ccc(O)c(O)c1-3	-2.26%	
NC(N)=Nc1ccc2[nH]c3c(c2c1)C[C@@]1(O)[C@H]2Cc4ccc(O)c5c4[C@@]1(CCN2CC1CC1)[C@H]3O5	3.63%	
CN1CCC(c2c[nH]c3ccc(O)cc23)CC1	10.1%	
O=C(NC1CN2CCC1CC2)c1cc2ccoc2cn1 (stereo not given)	11.8%	
CC(N)Cc1c[nH]c2ccc(OCc3cccs3)cc12 (stereo not given)	-22.3%	
CC1OC1P(=O)(O)O (stereo not given)	5.33%	
